From PubChem BioAssay AID1471 (National Center for Advancing Translational Sciences (NCATS), 2008)
Values joined by “and” are separate entries in the source; they are usually repeats but may differ in a detail not shown here. Equal entries are not always repeated. Hit rate of the full screen: of about 230,000 compounds, about 310 (0.13%) were called active. About 2% were inconclusive and are not listed. The sample holds actives, similar compounds and a random draw of the others, so the mix is not that of the screen. The call rests on the fitted dose curve; in most records, active means well fitted activation curve with a large enough effect; inconclusive means small, poorly fitted or top-dose-only effect; inactive means no such curve, though single readings can be large or run the other way.

Assay: qHTS Multiplex Assay to Identify Dual Action Probes in a Cell Model of Huntington: Cytoprotection (ATP); further: nearly all actives have a fitted effect of over 45% in size;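 on cytoprotection (ATP increase): toxic huntingtin expression switched on by the ecdysone agonist tebufenozide; % of control where 0% means no effect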
Conditions: PC12 HTT-Q103 induced, ATP luminescence, 40 h; series mostly up to 56.4 µM; cytoprotection (ATP increase): at the top concentration
Text: NIH Chemical Genomics Center [NCGC]
NIH Molecular Libraries Probe Production centers Network [MLPCN]
Assay Submitter (PI): Wei Zheng
Huntington's disease is a neurodegenerative disorder caused by a trinucleotide repeat expansion in Exon 1 of the Huntingtin gene. The CAG trinucleotide encodes glutamine and polyglutamine expansions cause cell death in selective areas of the brain. Huntington polyglutamine repeats have the tendency to form aggregates which are observable in later stages of the disease. The exact nature of the aggregates, whether toxic, protective, or insignificant, is unclear.
A stable PC12 cell line containing a gene fusion of Exon 1 of the Huntingtin gene linked to GFP under the control of the inducible ecdysone promoter were used as the cell-based model of Huntington Disease for high throughput screening. Exon 1 of the Huntingtin gene contained an expansion of 103 polyglutamines (Q103) which, when expressed, caused cell death and distinct, bright GFP aggregates. The amount of cell death and the size and intensity of GFP aggregates increased over time and induction level. The cell death were quantified with a measurement of ATP content in the cells. A maximal 40-50% of cell death was observed when the Huntington gene was induced in this cell line.
We optimized this assay in a homogeneous 1536 well format. A quantitative high throughput screen (qHTS) was conducted on the PC12 cells which were induced to express the toxic fusion construct. Small molecules which prevented cell death were identified by using a luminescent ATP quantification method (Perkin Elmer's ATPlite).
PC12 cells stably containing a construct with an ecdysone inducible promoter expressing GFP fused to the exon 1 of HTTQ103 (Huntington protein which containing a 103 ployglutamine expansion) were used.
NCGC Assay Protocol Summary:
Sequence, Parameter, Description
1, Reagent, 5 uL 1500 cells/well 1536 TC treated White clear bottom plate
2, Compound, 23 nL Tebufenozide inducer (100 nM final) to all columns
3, Compound, 23 nL 40 uM to 0.5 nM Libraries
5, Reagent, 5 ul ATPLite cell death assay reagent
6, Detector, 4 sec integration with a Viewlux Luminescent
Media consisted of phenol red free DMEM + 5% equine serum (Hyclone # SH30072.03 ), 5% supplemented Bovine Calf Serum (Hyclone # SH30074.03 ), 1x pen/strep, no G418
Control columns: 1 = DMSO, 2= 2 uM teb dilns (1:1), 4 = 100 nM Teb inducer. Sample columns received 100 nM Teb.
In the case of `CC(=O)OC1C([N+]2(C)CCCCC2)C[C@H]2C3CC[C@H]4C[C@H](OC(C)=O)C([N+]5(C)CCCCC5)CC4(C)C3CCC12C` (stereo partly specified), the “cytoprotection (ATP increase)” value was -36.3% (inactive).
In the case of `C=C(C(C)=O)C(O)c1cccs1` (stereo unspecified), the “cytoprotection (ATP increase)” value was -12.9% (inactive).
For `O=C1/C(=C/c2cccs2)SC(=S)N1C1CCS(=O)(=O)C1` (stereo unspecified), the cytoprotection (ATP increase) was -20.7% [at 10 µM] (inactive).
With `Oc1ccc(Cl)c2c1CCC2` the “cytoprotection (ATP increase)” value was 22.2% (inactive).
With `COc1cccc([C@@H]2Oc3ccc(Br)cc3C(=O)[C@H]2OC(=O)NCCc2ccc(OC)c(OC)c2)c1` the “cytoprotection (ATP increase)” value was -49.1% (inactive).
With `Cc1ccc(CC2(O)CCN(CCOc3ccc(O)cc3)CC2)cc1` the “cytoprotection (ATP increase)” value was -66.8% (inactive).
For `CCCCCCCC/C=C\CCCCCCCC(=O)OC[C@H](CO)OC(C)=O`, the cytoprotection (ATP increase) was “inactive”.
For `COc1ccccc1-n1nnnc1S(=O)(=O)Cc1ccc(Cl)cc1`, the Potency was 25.1 µM (active).
For `COC(=O)C(C(=O)OC)[C@@H](NC=O)c1ccccc1`, the “cytoprotection (ATP increase)” value was -30.4% (inactive).
With `CCNC(=O)COC(=O)/C=C/c1c(C)nn(Cc2cccc(OC)c2)c1Cl` the “cytoprotection (ATP increase)” value was -27% (inactive).
With `OCC(CO)NC1C[C@](O)(CO)[C@@H](O)[C@H](O)[C@H]1O` (stereo partly specified) the “cytoprotection (ATP increase)” value was 43.4% (inactive).
For `Nc1nc(CC(=O)CSc2ccc(Cl)cc2)nc(Nc2ccc(F)cc2)n1`, the cytoprotection (ATP increase) was -29.1% [at 10 µM] (inactive).
In the case of `CO[C@@]12[C@@H](COC(N)=O)C3=C(C(=O)C(C)=C(N)C3=O)N1C[C@@H]1N[C@@H]12`, the “cytoprotection (ATP increase)” value was -173% (inactive).
With `CCNc1nc(NC(C)C)nc(OCCOC(=O)c2ccccc2)n1` the cytoprotection (ATP increase) was -7.6% [at 10 µM] (inactive).
For `O=C(Nc1ccc(O)cc1)c1ccccc1O`, the “cytoprotection (ATP increase)” value was -145% (inactive).
For `CCN1C(=O)N[C@@H](c2ccccc2)C(C(=O)OC)=C1C`, the cytoprotection (ATP increase) was -11.9% [at 10 µM] (inactive).
With `CC(C)(C)OC(=O)NCCCC1=CC2=CC(=O)C(C)(OC(=O)c3ccco3)C(=O)C2=CO1` (stereo unspecified) the “cytoprotection (ATP increase)” value was -5.66% (inactive).
In the case of `CC(=O)c1cnn(-c2cc(Oc3ccc(F)cc3)ncn2)c1C`, the “cytoprotection (ATP increase)” value was -0.119% (inactive).
For `O=C(CSc1ncnc2c1nnn2Cc1ccc(F)cc1)NC1CCCC1`, the Potency was 1.26 µM (active).
In the case of `CC(C)(Oc1ccc(C2CC2(Cl)Cl)cc1)C(=O)O` (stereo unspecified), the “cytoprotection (ATP increase)” value was 30.1% (inactive).
With `O=P(O)(O)OC[C@H](O)CO` the “cytoprotection (ATP increase)” value was 2.81% (inactive).
With `NC(=O)C1CCN(C(=O)c2ccc(-c3ccccc3)cc2)CC1` the cytoprotection (ATP increase) was “inactive”.
In the case of `CC(C)=CCN1CCC2(CCc3ccccc32)CC1`, the “cytoprotection (ATP increase)” value was -37.2% (inactive).
With `CCOC(=O)CCNC(=O)N1CCCC(C(=O)c2ccccc2SC)C1` (stereo unspecified) the cytoprotection (ATP increase) was 2.06% [at 10 µM] (inactive).
For `COc1ccc2c(c1)O[C@@H](c1ccc3c(c1)OCO3)[C@H](OC(=O)NCCc1ccc(OC)c(OC)c1)C2=O`, the “cytoprotection (ATP increase)” value was -180% (inactive).
With `CN(C)c1nc(N)nc(Cn2nnc(-c3ccc(C(F)(F)F)cc3)n2)n1` the “cytoprotection (ATP increase)” value was -14.2% (inactive).
With `O=C(OCc1ccccc1)c1ccc(O)cc1` the “cytoprotection (ATP increase)” value was 9.85% (inactive).
For `O=C(O)C1CCCN(CCC=C(c2ccccc2)c2ccccc2)C1` (stereo unspecified), the “cytoprotection (ATP increase)” value was -9.11% (inactive).
With `C/C(CC(=O)NC(C)c1ccccc1)=N\NC(N)=S` (stereo unspecified) the cytoprotection (ATP increase) was 8.79% [at 10 µM] (inactive).
For `Cc1cccc(C)c1NC(=O)NC1=CCCN1C`, the cytoprotection (ATP increase) was “inactive”.
With `NC(=O)C(=O)N/N=C/c1ccc([N+](=O)[O-])o1` the cytoprotection (ATP increase) was “inactive”.
For `C[C@]12CC[C@@H]3c4ccc(O)cc4C[C@@H](CCCCCCCCCS(=O)CCCC(F)(F)C(F)(F)F)C3[C@@H]1CC[C@@H]2O` (stereo partly specified), the “cytoprotection (ATP increase)” value was 2.26% (inactive).
For `CCn1c(-c2ccncc2)n[nH]c1=S`, the “cytoprotection (ATP increase)” value was -8.17% (inactive).
With `COCCCNC(=O)Cn1cc(/C=C(\C#N)C(=O)N2CCN(c3ccccc3)CC2)c2ccccc21` the cytoprotection (ATP increase) was 1.65% [at 10 µM] (inactive).
With `COC(=O)C1=C(C(=O)OC)[C@@H]2N(C)c3ccccc3[C@@]23C[C@@H](C(=O)OC)N(C(C)=O)C3=N1` the cytoprotection (ATP increase) was 0.243% [at 10 µM] (inactive) and 2.58% [at 10 µM] (inactive).
In the case of `CC1=C2[C@@H](O)[C@H]([C@@H](C)C(=O)NCCC(C)C)CC[C@@]2(C)C=CC1=O`, the “cytoprotection (ATP increase)” value was 16% (inactive).
For `COCCCNC(=O)C1CC(=O)N(CCc2ccccc2)C1` (stereo unspecified), the “cytoprotection (ATP increase)” value was -12% (inactive).
With `COc1ccc(-c2nc3c(c4c2C[C@H](c2ccccc2)OC4)CN(C(=O)c2cccnc2)CC3)c(C)c1` the cytoprotection (ATP increase) was 27.4% [at 10 µM] (inactive).
With `COc1cc2c(cc1OC)[C@@H](Cc1cc(OC)c(OC)c(OC)c1)[N+](C)(CCCOC(=O)CC/C=C/CCC(=O)OCCC[N+]1(C)CCc3cc(OC)c(OC)cc3[C@H]1Cc1cc(OC)c(OC)c(OC)c1)CC2` (stereo partly specified) the “cytoprotection (ATP increase)” value was 6.54% (inactive).
With `CCn1c(C(C)C)n[nH]c1=S` the “cytoprotection (ATP increase)” value was -26.1% (inactive).
With `O=C(Cc1ccc(F)cc1)NC1CCCC1` the “cytoprotection (ATP increase)” value was 14.1% (inactive).
For `CC(C)=CCC[C@]1(C)[C@@H](CC=C(C)C)C[C@@]2(CC=C(C)C)C(=O)[C@]1(C(=O)C(C)C)C(=O)C(CC=C(C)C)=C2O`, the “cytoprotection (ATP increase)” value was -130% (inactive).
With `C=C1O[C@@](CO)(n2cnc3c(N)ncnc32)[C@H](O)[C@@H]1O` the “cytoprotection (ATP increase)” value was -56.7% (inactive).
For `COC(=O)C1=C(C(=O)OC)[C@@H]2N(C)c3ccccc3[C@@]23C[C@@H](C(=O)OC)N(C(=O)c2ccco2)C3=N1`, the cytoprotection (ATP increase) was -6.19% [at 10 µM] (inactive).
In the case of `C[C@H]1Cc2c(COc3ccccc3)nc3c(c2CO1)CN(C(=O)Nc1cccc(C#N)c1)CC3`, the cytoprotection (ATP increase) was -20.7% [at 10 µM] (inactive).
With `CCCCC/C=C\C/C=C\C/C=C\CCCCCCC(N)=O` the “cytoprotection (ATP increase)” value was 26.9% (inactive).
